LGR2 inh: inhibitors of bursicon-induced Drosophila LGR2 receptor cAMP signaling; HEK293 LGR2, CRE-luciferase, bursicon-stimulated, 4 h; inhibition, % at 9.99 µM; 380,000 tested, 0.35% active;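 active means drop in luminescence signal, shown as inhibition above about 50% in the replicate tests, limit read from the data, passing the limit was not always enough; inconclusive means probably only some replicates passing the limit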;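 further: agonist challenge used bursicon conditioned medium at about half maximal strength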
TROY signal inh: TROY signaling inhibition | Q293 LMP1-TROYcd NF-kB luciferase reporter, 4 h | inhibition, % at 10 µM | 360,000 tested, 0.98% active | AID 1347056;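 active means compounds whose plate-normalised and pattern-corrected inhibition of the luciferase reporter signal at the single screening dose is 50% or more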
HSP90 refold inh: inhibitors of HSP90 luciferase refolding in rabbit reticulocyte lysate; luciferase refolding luminescence, 3 h; inhibition, % at 5.6 µM; 290,000 tested, 0.91% active;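 active means inhibition above the screen-wide mean plus 3 SD, computed separately per campaign, cut at about 16% in these data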;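 further: 0% = DMSO wells and 100% = 60 µM geldanamycin wells; inhibitors lower the luminescence because luciferase stays unfolded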
TWEAK-Fn14 inh: blocks TWEAK-Fn14 interaction in a reporter cell assay. TWEAK-stimulated Fn14 reporter cells, luciferase luminescence, 8 h. inhibition, % at 10 µM. 360,000 tested, 2% active; in the data active means inhibition above about 50%
HSP90 confirm: confirmation of HSP90 inhibitors; shares compounds with HSP90 refold inh; rabbit reticulocyte lysate, luciferase refolding luminescence, 3 h; inhibition, % at 5.9 µM; 2,300 tested, 64% active; in the data active means inhibition above about 18%;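 further: 0% = vehicle wells and 100% = reference inhibitor wells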
luciferase ctr: counter-screen for HSP90 inhibitors: inhibitors of firefly luciferase. shares compounds with HSP90 refold inh. purified native firefly luciferase, luminescence. inhibition, % at 5.9 µM. 2,300 tested, 48% active;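 active means inhibition above the mean inhibition of all tested sample wells plus 3 SD, cut at about 10% in these data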;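 further: 0% = DMSO with luciferase and 100% = wells lacking luciferase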
Target sequence (P08659 whole entry, looked up): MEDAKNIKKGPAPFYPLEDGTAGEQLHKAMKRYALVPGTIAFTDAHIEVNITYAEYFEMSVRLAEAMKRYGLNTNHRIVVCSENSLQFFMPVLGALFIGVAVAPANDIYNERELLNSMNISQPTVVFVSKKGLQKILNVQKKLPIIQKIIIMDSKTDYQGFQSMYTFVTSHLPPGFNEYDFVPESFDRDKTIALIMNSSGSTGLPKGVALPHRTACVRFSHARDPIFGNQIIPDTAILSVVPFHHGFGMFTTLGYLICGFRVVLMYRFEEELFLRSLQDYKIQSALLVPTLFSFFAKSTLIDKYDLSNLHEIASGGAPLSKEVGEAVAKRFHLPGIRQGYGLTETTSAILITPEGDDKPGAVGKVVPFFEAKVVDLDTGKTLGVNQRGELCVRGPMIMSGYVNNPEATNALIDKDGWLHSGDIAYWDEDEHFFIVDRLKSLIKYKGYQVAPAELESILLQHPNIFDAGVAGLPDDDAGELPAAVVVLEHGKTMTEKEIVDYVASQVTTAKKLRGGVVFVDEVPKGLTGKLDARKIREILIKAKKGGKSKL
* hit, by the source's call. Shown are actives, neighbours in structure and some others; about 2.2% of the full set was active somewhere.

Screening COc1ccccc1-c1csc2ncnc(Sc3nnnn3C)c12 returned LGR2 inh 17.0, TROY signal inh -8.2 and TWEAK-Fn14 inh 22.6.
Cc1ccc(NC(=S)NCCSc2ccc(Cl)cc2)cc1 was read as LGR2 inh -19.9, TROY signal inh 9.8, HSP90 refold inh 3.8 and TWEAK-Fn14 inh -10.6.
O=C(CC(Nc1ccc(Cl)cc1Cl)C(=O)O)c1ccccc1 (stereo unspecified) was read as LGR2 inh 41.8, TROY signal inh 87.0*, HSP90 refold inh 24.7*, TWEAK-Fn14 inh 94.5*, HSP90 confirm 75.8* and luciferase ctr 74.0*.
Screening CNC[C@H]1Oc2ccc(NC(=O)Nc3ccc(C(F)(F)F)cc3)cc2CC(=O)N([C@H](C)CO)C[C@@H]1C returned LGR2 inh 5.1.
For CCOC(=O)N1N=C(c2ccc(OC)cc2)CC1(O)C(F)(F)F (stereo unspecified) the results were LGR2 inh -14.7, TROY signal inh 6.3, HSP90 refold inh 21.8*, TWEAK-Fn14 inh 26.7, HSP90 confirm 38.8* and luciferase ctr 26.2*.
Screening O=C1CC[C@H](OCc2ccccc2)CCN1[C@H](CSc1ccccc1)Cc1ccccc1 returned LGR2 inh -8.4, TROY signal inh -4.2, HSP90 refold inh 26.9*, TWEAK-Fn14 inh -5.5, HSP90 confirm -4.6 and luciferase ctr -14.3.
Screening CCc1ccc(/C=N/NC(=O)c2ccccn2)cc1 returned LGR2 inh 71.5*, TROY signal inh 42.3, HSP90 refold inh 23.0*, TWEAK-Fn14 inh 86.4*, HSP90 confirm 72.7* and luciferase ctr 65.1*.
`COc1ccc2c(c1)sc1nc(-c3ccccc3)cn12` gave TROY signal inh 84.0*, HSP90 refold inh 62.7*, TWEAK-Fn14 inh 102.7*, HSP90 confirm 89.9* and luciferase ctr 85.8*.
COCCN=c1scc(-c2ccc3c(c2)NC(=O)CO3)n1/N=C(\C)c1ccc(O)cc1 was read as LGR2 inh 10.5, TROY signal inh 12.6, HSP90 refold inh -0.1 and TWEAK-Fn14 inh 20.2.
For COc1ccccc1C(=O)Nc1ccc2c(c1)C(=O)N(C)C[C@@H](OC)[C@H](C)CN(CC1CC1)[C@H](C)CO2 the results were LGR2 inh -6.1.
For O=C(CCn1c(=S)[nH]c2ccccc2c1=O)NCCc1ccccc1 the results were LGR2 inh 0.0, TROY signal inh 1.9, HSP90 refold inh 58.9*, TWEAK-Fn14 inh -12.5, HSP90 confirm 4.9 and luciferase ctr -5.3.
Screening Clc1ccc(-c2cn3cc(Cl)ccc3n2)cc1 returned LGR2 inh 38.3, TROY signal inh 33.0, HSP90 refold inh 31.8*, TWEAK-Fn14 inh 75.2*, HSP90 confirm 54.8* and luciferase ctr 53.6*.
For O=C(O)c1ccc(N/N=C/c2ccc3nccnc3c2)cc1 the results were LGR2 inh 96.4*, TROY signal inh 53.7*, HSP90 refold inh 91.5*, TWEAK-Fn14 inh 101.5*, HSP90 confirm 92.2* and luciferase ctr 85.1*.
Screening N#CCCN(Cc1cccnc1)C(=S)NCc1ccco1 returned LGR2 inh -8.7, TROY signal inh -24.4, HSP90 refold inh 61.5*, TWEAK-Fn14 inh -0.9, HSP90 confirm 3.8 and luciferase ctr 0.8.
`COc1ccccc1C(=O)N(Cc1ccccc1)c1ccc(C)cc1` gave LGR2 inh -5.0, TROY signal inh 3.0, HSP90 refold inh 57.1*, TWEAK-Fn14 inh -3.6, HSP90 confirm -6.6 and luciferase ctr -10.7.
CC(c1ccccc1)C1C(C#N)=C(N)SC(N)=C1C#N (stereo unspecified) was read as TROY signal inh -9.2, HSP90 refold inh 0.1 and TWEAK-Fn14 inh 0.3.
Screening O=C(Nc1ccc2c(c1)OCO2)C1CCCN(S(=O)(=O)Cc2ccccc2)C1 (stereo unspecified) returned TROY signal inh 0.1, HSP90 refold inh -2.2 and TWEAK-Fn14 inh -4.3.
Screening CC(C)NC(=O)N1C[C@@H]2[C@H](c3ccccc31)[C@@H](CO)N2C(=O)Nc1cccc(F)c1 returned LGR2 inh -8.5.
`CCn1c(CNC(=O)c2ccccc2F)cc2cc(C)ccc21` gave LGR2 inh -15.5, TROY signal inh -47.7, HSP90 refold inh -0.2 and TWEAK-Fn14 inh -11.3.
C[C@H](CO)N1C[C@H](C)[C@H](CN(C)Cc2ccc(Cl)c(Cl)c2)Oc2ccc(NC(=O)Nc3ccc(C(F)(F)F)cc3)cc2CC1=O was read as LGR2 inh 5.4.
Cc1nnsc1S(=O)c1ccc(F)cc1 (stereo unspecified) was read as LGR2 inh 5.3, TROY signal inh -15.0, HSP90 refold inh 23.9*, TWEAK-Fn14 inh 17.6, HSP90 confirm -6.4 and luciferase ctr -11.4.
Screening CCc1nnc(N/N=C/c2cccs2)n1N returned LGR2 inh 1.6, TROY signal inh -3.9, HSP90 refold inh 66.2*, TWEAK-Fn14 inh 21.6, HSP90 confirm -1.2 and luciferase ctr -5.2.
Screening O=S(=O)(N[C@H]1CC[C@@H](CCn2cc(-c3ccccc3F)nn2)O[C@H]1CO)c1ccc(Cl)cc1 returned LGR2 inh 7.9.
O=C(CS(=O)c1ccc(C(F)(F)F)cc1[N+](=O)[O-])Oc1ccccc1 (stereo unspecified) was read as TROY signal inh 12.1, HSP90 refold inh 6.6 and TWEAK-Fn14 inh -12.2.
COc1cc(N2Cc3ccccc3C2)ccc1C=O was read as LGR2 inh -115.7, TROY signal inh -0.3, HSP90 refold inh 54.2*, TWEAK-Fn14 inh 28.8, HSP90 confirm 40.0* and luciferase ctr -6.6.
For CC(C)NC(=O)Nc1ccc2c(c1)C(=O)N([C@@H](C)CO)C[C@@H](C)[C@@H](CN(C)C(=O)NC(C)C)OCCCC[C@H](C)O2 the results were LGR2 inh -2.7.
`COc1ccc(Cl)cc1Nc1nc(-c2sc(NC(=O)c3ccccc3)nc2C)cs1` gave HSP90 refold inh 40.1*, HSP90 confirm 23.6* and luciferase ctr -3.4.
`O=C(CC(Nc1ccccc1Cl)C(=O)OCC(=O)c1cccs1)c1ccccc1` (stereo unspecified) gave TROY signal inh 71.2*, HSP90 refold inh 31.7*, TWEAK-Fn14 inh 70.1*, HSP90 confirm 43.3* and luciferase ctr 37.8*.
`C[C@@H]1CCCCO[C@H](CN(C)C(=O)c2ccncc2)[C@H](C)CN([C@@H](C)CO)C(=O)c2cc(NS(=O)(=O)c3cn(C)cn3)ccc2O1` gave LGR2 inh -7.6.
For Cc1cc(C(=O)CSc2nc3ccccc3o2)c(C)n1CC1CCCO1 (stereo unspecified) the results were TROY signal inh 42.5, HSP90 refold inh 35.0*, TWEAK-Fn14 inh 4.5, HSP90 confirm 42.0* and luciferase ctr 46.1*.
Screening COc1ccc(CCC(=O)OCC(=O)c2c(N)n(CC(C)C)c(=O)n(C)c2=O)cc1 returned LGR2 inh 0.6, TROY signal inh 35.3, HSP90 refold inh 17.6*, TWEAK-Fn14 inh 1.2, HSP90 confirm 6.4 and luciferase ctr 2.5.
`Fc1cccc(Cl)c1C1Nc2cccc3cccc(c23)N1` gave LGR2 inh -1.8, TROY signal inh 6.3, HSP90 refold inh 18.6*, TWEAK-Fn14 inh 26.6, HSP90 confirm -2.4 and luciferase ctr -5.4.
For CC(C)c1ccc(NC(=S)Nc2cccc3ccccc23)cc1 the results were LGR2 inh 16.4, TROY signal inh 70.5*, HSP90 refold inh 21.2*, TWEAK-Fn14 inh 53.4*, HSP90 confirm 19.3* and luciferase ctr -20.6.
For O=C(Nc1cc(Cl)cc(Cl)c1)N[C@@H]1CC[C@@H](CCNS(=O)(=O)c2cccc(F)c2)O[C@H]1CO the results were LGR2 inh 10.9.

Assay outcomes from PubChem.
